# Measurements: PubChem BioAssay (NCATS)
# Results filed as inconclusive are left out. The source made the active and inactive calls. Calls follow the shape of the dose curve; as a rule, active = well fitted inhibition curve with a large enough effect; inconclusive = small, poorly fitted or top-dose-only effect; inactive = flat fitted curve, though single readings scatter.
# Biological target: Voltage-gated inwardly rectifying potassium channel KCNH2 (Homo sapiens) (UniProt Q12809)
# Assay: qHTS Assay for Small Molecule Inhibitors of the Human hERG Channel Activity (AID 588834);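 also: lower thallium flux fluorescence means stronger hERG block; nearly all actives have a fitted effect of over 50% in size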; as to activity change, negative = inhibition: top concentration of the series differs between compounds
# Conditions: U2OS BacMam hERG, FluxOR thallium flux fluorescence; series mostly up to 46.1 µM; activity change, negative = inhibition: at the top concentration
# From the text: NIH Chemical Genomics Center [NCGC]
# National Institutes of Environmental Health Sciences [NIEHS]
# National Toxicology Program [NTP]
# We have developed a 1536-well cell-based assay for quantitative high throughput screening (qHTS) to determine in vitro hERG channel blockage as a measure of cardio toxicity with small molecules. This particular assay uses the U2OS cell line which is derived from human osteosarcoma.
# NCGC Assay Protocol Summary:
# HERG assay (FluxORTM thallium flux assay) was initially developed by Invitrogen/Molecular Probes, and then miniaturized into 1536-well plate in a homogeneous format by NCGC. This assay measures the activity of potassium channel using thallium dye (FluxOR) flux as surrogate measurement for potassium into the cells with a FDSS-7000 kinetic plate reader (Hamamatsu Corp., Hamamatsu City, Japan). The hERG ion channel is transduced into mammalian cells (U2OS) using a baculovirus (Bacmam) construct harboring the hERG K+ ion channel. So far we screened LOPAC1280 library (Sigma), the NTP collection of 1408 compounds, and the NCGC Pharmaceutical Collection (NPC), in which many well defined HERG blockers are present. The rank order potencies of many of these compounds are similar to that of other HERG assays (membrane potential, Rb+ flux, patch clamp, etc). This quick and homogeneous assay is also found to be sensitive, specific, and robust.
# Using the FluxORTM thallium flux assay, the activity of potassium channel using thallium dye (FluxOR) flux as surrogate measurement for potassium into the cells was measured in the U2OS cell line transduced with hERG K+ ion channel using a baculovirus (Bacmam) using Opti-MEM medium (Invitrogen) containing 2% fetal calf serum (FCS, HyCone) following loading buffer addition, compound treatment for around 10 minutes and finally adding stimulation buffer. The assay was performed in black clear Kalypsys 1536-well plates. In the screen, Astemizole was used as positive controls. Library compounds were measured for their ability to cause hERG channel blockage in the cell line, as reflected by a decrease in fluorescence intensity, in a concentration-dependent manner. […] AC50 values were determined from concentration-response data modeled with the standard Hill equation.
# qHTS protocol for hERG-U2OS cellular assay
# [Step] [Parameter] [Value] [Description]
# 1. Day 1: Replace medium in 70-80% confluent T225 flask with 2.5 mL of hERG-BacMam virus plus 12.5 mL of phosphate buffered saline (PBS) (corresponding roughly to a multiplicity of infection ratio of 100 virus particles/cell)
# 2. Incubation: 4 hrs @ room Temperature in Dark
# 3. Reagent; Remove virus; wash once with 25 ml DPBS
# 4. Reagent; 35 ml culture medium
# 5. Incubation; 37 °C overnight
# 6. Day2: Reagent; 3 uL; 2000 U2OS cells/well
# 7. Time; 4 hr; 37 °C incubation
# 8. Loading buffer; 1 uL; 0.7X;
# 9. Incubation: 1hr @ RT in Dark.
# 12. Time; 10min; 37 °C incubation
# 13. Read fluorescence Intensity on FDSS for 10 Sec with 1 sec interval
# 14. Reagent; 1 uL; stimulation buffer
# 15. Read fluorescence Intensity on FDSS for 2 min with 1 sec interval
# 16. Detection; Fluorescence Intensity; FDSS
# % is scaled to controls: 0 for no effect and ±100 for the full control effect; potency is read from the fitted curve at half-maximal effect.
# Voltage-gated inwardly rectifying potassium channel KCNH2 (Homo sapiens), sequence (Q12809 whole entry, looked up): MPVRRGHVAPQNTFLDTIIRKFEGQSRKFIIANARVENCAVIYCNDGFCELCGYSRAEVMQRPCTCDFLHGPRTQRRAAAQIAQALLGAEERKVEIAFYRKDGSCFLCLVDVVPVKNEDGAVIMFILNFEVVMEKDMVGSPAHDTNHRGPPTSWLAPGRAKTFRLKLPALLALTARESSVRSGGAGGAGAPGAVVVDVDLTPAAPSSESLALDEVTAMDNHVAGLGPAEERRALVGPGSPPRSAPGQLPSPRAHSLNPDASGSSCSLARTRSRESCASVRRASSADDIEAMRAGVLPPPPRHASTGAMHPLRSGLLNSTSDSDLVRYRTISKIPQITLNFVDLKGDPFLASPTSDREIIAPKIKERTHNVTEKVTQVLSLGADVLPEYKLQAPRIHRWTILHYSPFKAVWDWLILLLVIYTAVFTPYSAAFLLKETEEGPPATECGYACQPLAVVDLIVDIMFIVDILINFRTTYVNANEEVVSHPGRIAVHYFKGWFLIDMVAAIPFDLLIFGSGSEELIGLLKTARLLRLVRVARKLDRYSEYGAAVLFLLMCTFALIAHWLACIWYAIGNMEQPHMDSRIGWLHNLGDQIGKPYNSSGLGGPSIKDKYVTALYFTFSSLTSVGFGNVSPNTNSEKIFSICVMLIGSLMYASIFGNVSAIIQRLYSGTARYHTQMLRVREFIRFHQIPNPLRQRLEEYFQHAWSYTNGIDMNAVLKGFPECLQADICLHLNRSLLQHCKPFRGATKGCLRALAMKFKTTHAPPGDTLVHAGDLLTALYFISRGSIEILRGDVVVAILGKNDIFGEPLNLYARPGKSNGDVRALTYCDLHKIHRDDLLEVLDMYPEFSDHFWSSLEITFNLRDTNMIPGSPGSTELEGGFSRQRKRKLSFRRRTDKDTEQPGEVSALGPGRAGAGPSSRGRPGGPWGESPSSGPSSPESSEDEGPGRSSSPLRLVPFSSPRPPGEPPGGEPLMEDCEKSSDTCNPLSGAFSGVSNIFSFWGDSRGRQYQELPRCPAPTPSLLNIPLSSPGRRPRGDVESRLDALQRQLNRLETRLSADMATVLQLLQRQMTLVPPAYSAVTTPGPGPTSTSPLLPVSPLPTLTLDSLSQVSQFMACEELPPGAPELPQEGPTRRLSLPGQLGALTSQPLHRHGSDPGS
Structure (SMILES),"activity change, negative = inhibition",Potency
COc1c(N2C[C@@H]3CCCN[C@H]3C2)c(F)cc2c(=O)c(C(=O)O)cn(C3CC3)c12,-5.16% (inactive),–
COC(=O)C[C@](O)(CCCC(C)(C)O)C(=O)O[C@@H]1C(OC)=C[C@]23CCCN2CCc2cc4c(cc2[C@H]13)OCO4,-2.11% (inactive),–
Cc1nc2ccc(CN(C)c3ccc(C(=O)N[C@@H](CCC(=O)O)C(=O)O)s3)cc2c(=O)[nH]1,12.6% (inactive),–
CN1c2cc(O)c(N=NC(N)=O)cc2CC1S(=O)(=O)O (stereo not given),7.34% (inactive),–
CN[C@H]1CCc2cc(OC)c(OC)c(OC)c2-c2ccc(OC)c(=O)cc21,14.2% (inactive),–
COc1ccc(CC2c3cc(OC)c(OC)cc3CC[N+]2(C)CCC(=O)OCCCCCOC(=O)CC[N+]2(C)CCc3cc(OC)c(OC)cc3C2Cc2ccc(OC)c(OC)c2)cc1OC (stereo not given),4.3% [at 20.6 µM] (inactive),–
Nc1ccn([C@@H]2CS[C@H](CO)O2)c(=O)n1,0.501% (inactive),–
O=C(O)CO.[NH2-].[NH2-].[Pt+2],6.87% (inactive),–
Nc1ccn([C@@H]2O[C@H](CO)[C@H](O)C2(F)F)c(=O)n1,11.9% (inactive),–
COC(=O)C1=C(C)NC(C)=C(C(=O)OCCN2CCN(C(c3ccccc3)c3ccccc3)CC2)C1c1cccc([N+](=O)[O-])c1 (stereo not given),–,3.98 µM (active)
CC=CC1=C(C(=O)O)N2C(=O)[C@H](NC(=O)[C@H](N)c3ccc(O)cc3)[C@@H]2SC1,1.99% (inactive),–
O=c1c2ccccc2nc2n1CCc1c-2[nH]c2ccccc12,-27.3% (inactive),–
Nc1ccc(S(=O)(=O)Nc2ncccn2)cc1,5.85% [at 20.6 µM] (inactive),–
CC(C)(C)NC(=O)[C@H]1CN(Cc2cccnc2)CCN1C[C@@H](O)C[C@@H](Cc1ccccc1)C(=O)N[C@H]1c2ccccc2C[C@H]1O,-30.2% (inactive),–
C[C@H]1C[C@@H]2[C@@H]([C@@H](O)C[C@@]3(C)[C@H]2CC[C@]3(O)C(=O)CO)[C@@]2(C)C=CC(=O)C=C12,-2.96% [at 20.6 µM] (inactive),–
